POLH inh: DNA polymerase eta (human) inhibition. Potency, µM (series often up to 114 µM), for the others: at the top dose activity change, negative = inhibition, actives largely listed as inhibitors. Q9Y253. AID 588591. 1.2% of 390,000 active. recombinant Pol eta, fluorescent DNA replication assay; also: % is scaled to controls: 0 for no effect and ±100 for the full control effect
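Pol eta at 10 nM preincubated with compounds 15 min at room temperature; reaction started with fluorescent substrate (50 nM final) and read kinetically at 0 and 10 min.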
POLB inh: blocks human DNA polymerase beta activity; P06746; Pol beta primer extension/strand displacement, fluorescence kinetic; Potency, µM (titrated, usually from 114 µM), for inactives: at the top dose activity change, negative = inhibition, usual class: inhibitors; 1.3% of 340,000 active; also: % is scaled to controls: 0 for no effect and ±100 for the full control effect
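Curves were derived by four-parameter Hill fits of normalized qHTS data. The kinetic fluorescent primer-extension read was taken at 0 and 10 min after 50 nM substrate, following a 15 min room-temperature preincubation of 10 nM enzyme with compounds.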
Pol iota inh: blocks human DNA polymerase iota activity | AID 588590 | Pol iota fluorescent replication assay, 10 min | Q9UNA4 | Potency, µM (top dose mostly 115 µM), for the others: at the top dose activity, negative = inhibition, usual class: inhibitors | 1% of 390,000 active
Target sequence (Q9UNA4 whole entry, looked up): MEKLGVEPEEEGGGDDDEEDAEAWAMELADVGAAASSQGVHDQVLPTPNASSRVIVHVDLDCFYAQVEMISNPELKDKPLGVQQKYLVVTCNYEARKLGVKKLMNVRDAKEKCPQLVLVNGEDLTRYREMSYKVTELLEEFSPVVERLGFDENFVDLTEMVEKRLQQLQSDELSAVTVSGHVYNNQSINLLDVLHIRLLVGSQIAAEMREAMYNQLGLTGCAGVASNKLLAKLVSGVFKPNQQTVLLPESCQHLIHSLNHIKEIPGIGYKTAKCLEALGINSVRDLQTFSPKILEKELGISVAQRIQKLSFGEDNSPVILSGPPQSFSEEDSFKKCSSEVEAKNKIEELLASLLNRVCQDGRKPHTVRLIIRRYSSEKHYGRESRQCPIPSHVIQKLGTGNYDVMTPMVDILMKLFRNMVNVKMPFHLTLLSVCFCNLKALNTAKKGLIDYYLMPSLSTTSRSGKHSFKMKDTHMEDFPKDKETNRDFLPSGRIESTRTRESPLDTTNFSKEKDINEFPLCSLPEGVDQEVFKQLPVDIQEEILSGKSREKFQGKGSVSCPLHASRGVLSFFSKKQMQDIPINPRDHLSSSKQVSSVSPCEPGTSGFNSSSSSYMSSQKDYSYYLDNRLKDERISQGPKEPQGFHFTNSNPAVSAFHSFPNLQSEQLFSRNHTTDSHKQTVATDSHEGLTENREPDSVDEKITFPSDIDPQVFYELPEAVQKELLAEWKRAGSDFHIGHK
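Fluorescent replication assay read twice, at 0 min and 10 min after adding 50 nM (final) substrate. Enzyme (10 nM) and compounds were first incubated 15 min at room temperature; enzyme-free buffer wells were negative controls.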
WRN helicase inh: blocks human WRN helicase; Q14191; WRN helicase unwinding, fluorescent forked duplex, kinetic; Potency, µM (titrated, usually from 114 µM), for the others: top-dose activity change, negative = inhibition, actives largely listed as inhibitors; 0.46% of 360,000 active; also: % is scaled to controls: 0 for no effect and ±100 for the full control effect; nearly all actives have a fitted effect of over 55% in size
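WRN at 20 nM final preincubated with compound 15 min at room temperature; reaction started with 100 nM fluorophore/quencher forked duplex oligonucleotide and 2 mM ATP final. Unwinding followed kinetically by red fluorescence (ex 525, em 598 nm).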
POLK inh: inhibitors of human DNA polymerase kappa. Q9UBT6. purified Pol kappa, fluorescent DNA synthesis assay, 10 min. Potency, µM (top dose mostly 107 µM), without a hit: at the highest dose activity, negative = inhibition, usual class: inhibitors. 0.53% of 400,000 active. AID 588579; also: % is scaled to controls: 0 for no effect and ±100 for the full control effect
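Activity was followed as the change in fluorescence between reads at 0 and 10 min after starting the reaction with 50 nM substrate. Beforehand, 10 nM polymerase had been preincubated with compound for 15 min at room temperature.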
An asterisk follows results filed as active; [ ] = another dose, or the depositor's remark. Only some compounds are listed: those with a hit (about 2.3% of all), similar ones and a draw of the others. Calls follow the shape of the dose curve; as a rule, active = well fitted curve in the direction sought with a large enough effect; inconclusive = small, poorly fitted or top-dose-only effect, or another doubt; inactive = no such curve, though single readings can be large; an effect the other way counts as inactive or inconclusive. Potency is read from the fitted curve at half-maximal effect.

For O=C1C[C@@H](c2ccc(O)c(O)c2)Oc2c1ccc(O[C@@H]1O[C@H](CO)[C@@H](O)[C@H](O)[C@H]1O)c2O the results were POLK inh 2.67µM*.
Screening CCCNC(=S)N1CCN(C(c2ccccc2)c2ccccc2)CC1 returned POLH inh inconclusive, POLB inh 56.2µM*, Pol iota inh -8.6%, WRN helicase inh -6.8% and POLK inh -10.9%.
`COc1ccc(CCNC(=O)CCCCn2c(=O)c3ccccc3n(Cc3cc(C)ccc3C)c2=O)cc1OC` gave POLH inh -3.8%, POLB inh 6.4%, Pol iota inh 79.4µM* and POLK inh -4.7%.
Screening O=C(CNC(=O)c1cccc(-n2cccc2)c1)Nc1ccccc1Br returned POLH inh 31.6µM* and WRN helicase inh -23.1%.
COc1ccc2nc(C)cc(SCC(=O)NNC(=O)COc3cccc4ccccc34)c2c1 was read as POLH inh inconclusive, POLB inh 12.6µM*, Pol iota inh inconclusive, WRN helicase inh -13.2% and POLK inh -21.6%.
O=C(Nc1ccc2c(c1)CCC2)c1cnn2c1NC(=C1CC1)C=C2C(F)F was read as Pol iota inh -9.9% and POLK inh -2.4%.
Screening COc1ccc(-c2cc(C(=O)Nc3c(Cl)cccc3Cl)no2)cc1OC returned POLH inh -13.7%, POLB inh -1.5%, Pol iota inh 22.3% and POLK inh 3.0%.
For Oc1ccc(/C=N/Nc2cc(N3CCOCC3)nc(N3CCOCC3)n2)cc1 the results were POLH inh -12.2%, Pol iota inh inconclusive, WRN helicase inh -19.7% and POLK inh -12.7%.
For COc1ccc(CCn2c(=S)[nH]c(=O)c3[nH]cnc32)cc1OC the results were Pol iota inh 21.4% and POLK inh -12.2%.
`CCCCC1=CC2=C(c3ccco3)C(=O)C(C)(OC(=O)c3ccc(OC)cc3)C(=O)C2=CN1CCc1ccccn1` (stereo unspecified) gave POLH inh -24.4%, POLB inh 50.1µM*, Pol iota inh 11.2µM*, WRN helicase inh -21.1% and POLK inh -14.9%.
Screening Cc1cc(C(=O)N/N=C/c2ccc(Br)o2)n[nH]1 returned POLH inh -2.1%, POLB inh -11.6%, Pol iota inh inconclusive, WRN helicase inh -9.9%[11.6 µM] and POLK inh -18.3%.
For Cc1cccc(N2CC(C(=O)Nc3nnc(SCC(=O)N4CCOCC4)s3)CC2=O)c1 (stereo unspecified) the results were POLH inh 44.7µM*, POLB inh 28.2µM*, Pol iota inh inconclusive, WRN helicase inh -9.2%[11.6 µM] and POLK inh -26.6%.
O=C(O)C1Oc2ccccc2C1c1ccccc1 (stereo unspecified) was read as POLH inh -6.2%, Pol iota inh 13.1%, WRN helicase inh 0.2% and POLK inh -2.1%.
For O=C(c1ccc2c(c1)N(Cc1cccc(F)c1)C(=O)c1ccccc1S2)N1CCOCC1 the results were POLH inh inconclusive, POLB inh 50.1µM*, Pol iota inh inconclusive and POLK inh -16.4%[60.1 µM].
Screening O=C(O)c1ccc(OCc2cn3ccccc3n2)cc1 returned POLH inh -2.1%, POLB inh 5.0%, Pol iota inh -2.0%, WRN helicase inh 1.8% and POLK inh -7.3%.
N#Cc1c(-c2cccc(Br)c2)cc(-c2ccco2)[nH]c1=O was read as POLH inh 50.1µM*, POLB inh 17.8µM*, Pol iota inh inconclusive, WRN helicase inh inconclusive and POLK inh -37.9%.
For Fc1ccc(/C=N/Nc2nccnc2Cl)cc1 the results were POLH inh -23.2%, POLB inh 32.4%, Pol iota inh 18.2%, WRN helicase inh 1.3% and POLK inh -15.8%.
CCCCC/C=C\C/C=C\C/C=C\C/C=C\CCCCCC(=O)O was read as POLK inh 3.4%[19.4 µM].
Screening C=C1c2c(Cl)ccc(O)c2C(O)=C2C(=O)[C@@]3(O)C(O)=C(C(N)=O)C(=O)[C@@H](N(C)C)[C@@H]3[C@@H](O)[C@H]12 returned POLK inh 2.54µM*.
For Oc1c(/C=N/c2ccccn2)sc2ccccc12 the results were POLH inh -16.8%, POLB inh 22.4µM*, Pol iota inh 18.2%, WRN helicase inh -7.6% and POLK inh -14.7%.
COc1cc(/C=C(\C#N)c2nc3ccc(C)cc3[nH]2)c([N+](=O)[O-])cc1OC was read as POLH inh inconclusive, POLB inh inconclusive, Pol iota inh -5.4%, WRN helicase inh 7.8%[57.1 µM] and POLK inh -11.9%.
`CCS(=O)(=O)c1ncc(Cl)c(C(=O)N2CCN(c3ccc(OC)cc3)CC2)n1` gave POLB inh -2.4%, Pol iota inh 1.7% and POLK inh 4.7%.
COc1cc2ccccc2cc1C(=O)Nc1ccc(O)cc1 was read as POLH inh -3.1%, POLB inh 22.4µM*, Pol iota inh 66.4%, WRN helicase inh -13.6% and POLK inh -6.0%.
C/C(=N/NC(=O)c1cc2ccccc2cc1O)c1ccco1 was read as POLH inh -13.7%, POLB inh 63.1µM*, Pol iota inh 44.7µM*, WRN helicase inh -9.4%[11.6 µM] and POLK inh inconclusive.
For O=C(Nc1ccccc1C(=O)O)c1cccc(NC(=O)c2ccccc2Br)c1 the results were POLH inh -2.5%, POLB inh 22.3%, Pol iota inh 10.3%, WRN helicase inh -23.6% and POLK inh -3.0%.
Screening Cc1ccc(C)c(NNC(N)=S)c1 returned POLH inh -2.0%, POLB inh 5.0%, Pol iota inh inconclusive, WRN helicase inh -7.8% and POLK inh -16.9%.
`O=C(COC(=O)c1cc(-c2ccc(Cl)s2)nc2ccccc12)NCc1ccco1` gave POLH inh 20µM*, POLB inh 1.4%, Pol iota inh inconclusive, WRN helicase inh 35.5µM* and POLK inh -10.1%.
`Cc1ccccc1C(=O)Nc1nnc(S(=O)(=O)N(C)Cc2ccco2)s1` gave POLH inh inconclusive, POLB inh -22.9%, Pol iota inh -26.1%, WRN helicase inh -13.8% and POLK inh inconclusive.
Screening COc1cc(/C=C/c2nc3ccccc3s2)cc(OC)c1O returned POLH inh inconclusive, POLB inh 22.4µM*, Pol iota inh 152.3%, WRN helicase inh -6.7% and POLK inh -17.2%.
For O=C(O)c1ccccc1NC(c1ccccc1)c1ccc2cccnc2c1O (stereo unspecified) the results were POLH inh inconclusive, Pol iota inh 4.3%, WRN helicase inh 14.1µM* and POLK inh -9.9%.
O=C(Nc1ccc(C(=O)Nc2ccc(C(=O)Nc3ccc(S(=O)(=O)O)c4cc(S(=O)(=O)O)cc(S(=O)(=O)O)c34)cc2)cc1)Nc1ccc(C(=O)Nc2ccc(C(=O)Nc3ccc(S(=O)(=O)O)c4cc(S(=O)(=O)O)cc(S(=O)(=O)O)c34)cc2)cc1 was read as POLK inh 0.141µM*.
For Cc1cc(C(=O)COC(=O)c2ccco2)c(C)n1Cc1ccco1 the results were POLH inh inconclusive, POLB inh -13.3%, Pol iota inh inconclusive, WRN helicase inh -14.2% and POLK inh inconclusive.
